{"source": "PubChem BioAssay AID1851", "about": "(National Center for Advancing Translational Sciences (NCATS), 2009)", "note": "The whole screen tested about 16,000 compounds, of which about 5,800 (36%) were called active. Inconclusive results (about 23%) are left out. The list shows a part of the results. Values without a mark were called inactive. Calls come from the whole dose curve; as a rule, active = well fitted curve in the direction sought with a large enough effect; inconclusive = small, poorly fitted or top-dose-only effect, or effect the other way; inactive = no such curve, though single readings can be large or run the other way. % is set by controls: 0 for no effect and ±100 for the full control effect."}
{"biological_target": "Cytochrome P450 2C19 (Homo sapiens) (UniProt P33261)", "sequence (P33261 whole entry, looked up)": "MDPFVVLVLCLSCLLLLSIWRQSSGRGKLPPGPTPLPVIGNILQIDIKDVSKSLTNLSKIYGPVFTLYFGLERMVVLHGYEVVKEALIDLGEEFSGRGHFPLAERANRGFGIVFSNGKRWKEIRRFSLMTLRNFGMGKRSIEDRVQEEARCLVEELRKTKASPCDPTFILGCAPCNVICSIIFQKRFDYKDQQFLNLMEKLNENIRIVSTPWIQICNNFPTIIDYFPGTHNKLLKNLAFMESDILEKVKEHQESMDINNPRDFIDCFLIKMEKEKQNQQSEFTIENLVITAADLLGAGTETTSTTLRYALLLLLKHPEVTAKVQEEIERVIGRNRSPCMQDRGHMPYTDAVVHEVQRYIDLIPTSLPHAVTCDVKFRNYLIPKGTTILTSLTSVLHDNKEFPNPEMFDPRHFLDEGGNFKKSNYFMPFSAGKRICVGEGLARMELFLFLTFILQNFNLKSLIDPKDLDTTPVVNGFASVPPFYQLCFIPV", "experiment": "Cytochrome panel assay with activity outcomes", "conditions": "recombinant CYP, pro-luciferin dealkylation, luminescence, p450-cyp2c19; series mostly up to 57.1 µM; activity, negative = inhibition: at the top concentration"}
{"smiles": "CC12CS(=O)(=O)CC1SC(=S)N2c1ccccn1", "note": "(configuration not stated)", "activity, negative = inhibition": "-12.6%"}
{"smiles": "CNS(=O)(=O)c1ccccc1C(=N)c1ccccc1", "activity, negative = inhibition": "-10% [at 11.4 µM]"}
{"smiles": "CCN(c1ccccc1)S(=O)(=O)c1ccc(NC(=S)NC(=O)c2cccs2)cc1", "AC50": "3.98 µM (active)"}
{"smiles": "O=C(COc1ccc(Cl)cc1)N1CCN(Cc2ccc3c(c2)OCO3)CC1", "AC50": "5.01 µM (active)"}
{"smiles": "N=C(N)C(N=Nc1ccccc1)C(=N)N", "note": "(configuration not stated)", "activity, negative = inhibition": "-2.71% [at 11.4 µM]"}
{"smiles": "O=C(Nc1ccccc1)C(Cc1ccccc1)NC(=O)C12CC3CC(CC(C3)C1)C2", "note": "(configuration not stated)", "activity, negative = inhibition": "28.6%"}
{"smiles": "Cc1cc2nnc(SCC(=O)OC(C)C)n2c2ccccc12", "AC50": "7.94 µM (active)"}
{"smiles": "CNC(=S)N1CCN(c2ccccc2OC)CC1", "AC50": "7.08 µM (active)"}
{"smiles": "CCCS(=O)(=O)N1CCCC(C(=O)NCCCOCC)C1", "note": "(configuration not stated)", "activity, negative = inhibition": "19.2%"}
{"smiles": "COc1cccc(Cn2c(=O)cnc3cnc(N4CCN(C)CC4)nc32)c1", "activity, negative = inhibition": "-43.5%"}
{"smiles": "COc1ccc(C2=C(C#N)C(=O)OC2)cc1", "activity, negative = inhibition": "-21.4%"}
{"smiles": "NS(=O)(=O)c1ccc(N=C2C(=O)Nc3ccccc32)cc1", "activity, negative = inhibition": "-2.67% [at 11.4 µM]"}
{"smiles": "Cc1ccc2nc(-c3ccccc3)cc(C(=O)NCCCn3ccnc3)c2c1", "AC50": "2 µM (active)"}
{"smiles": "COCCn1c(=O)c(-c2ccccc2)nc2cnc(Nc3ccccc3)nc21", "activity, negative = inhibition": "-23.5%"}
{"smiles": "Cc1nc(NC(=O)c2ccccc2)sc1-c1csc(Nc2cccc(Cl)c2)n1", "AC50": "0.562 µM (active)"}
{"smiles": "CC1(C)OC(=O)C(=CNc2cccc(O)c2)C(=O)O1", "activity, negative = inhibition": "-19.5%"}
{"smiles": "COc1cccc(-c2nc(NCc3cccs3)c3ccccc3n2)c1", "AC50": "3.16 µM (active)"}
{"smiles": "CSCCC(NC=C1C(=O)OC(C)(C)OC1=O)C(=O)O", "note": "(configuration not stated)", "activity, negative = inhibition": "-4.41%"}
{"smiles": "C[C@@](O)(CNS(=O)(=O)c1ccccc1)c1ccccc1", "AC50": "1 µM (active)"}
{"smiles": "CN1CCN(c2ncc3nc(-c4cc(F)cc(F)c4)c(=O)n(CCC#N)c3n2)CC1", "activity, negative = inhibition": "-4.3%"}
{"smiles": "COc1ccc2c(c1)c(CC(=O)O)c(C)n2C(=O)c1ccccc1", "activity, negative = inhibition": "-11.9%"}
{"smiles": "COc1ccc(NC(=O)N2CC[C@@]3(CCCN(C(=O)c4cnccn4)C3)C2)cc1", "activity, negative = inhibition": "17.4%"}
{"smiles": "COc1ccccc1N/C(=N/S(=O)(=O)c1ccc(C)cc1)c1ccc(Cl)cc1", "AC50": "4.47 µM (active)"}
{"smiles": "N#Cc1cccc(NC(=O)N2CC3(CCN(C(=O)c4cnccn4)CC3)C2)c1", "activity, negative = inhibition": "-18.3%"}
{"smiles": "N=C(N)SCCSC(=N)N", "activity, negative = inhibition": "2.37% [at 11.4 µM]"}
{"smiles": "NS(=O)(=O)c1cc(C(=O)O)cc(N2CCCC2)c1Oc1ccccc1", "activity, negative = inhibition": "8.74% [at 25.6 µM]"}
{"smiles": "CN1CCN(CCc2ccc(Cl)c(Cl)c2)CC1", "activity, negative = inhibition": "-37.7%"}
{"smiles": "Cc1ccc(C2C3=C(CCCC3=O)Nc3nc(SCC(=O)NCc4ccco4)[nH]c(=O)c32)cc1", "note": "(configuration not stated)", "activity, negative = inhibition": "-4.69%"}
{"smiles": "COC(=O)N1CCC2(CCCN(C(=O)Nc3cccc(F)c3)C2)CC1", "activity, negative = inhibition": "-26.4%"}
{"smiles": "CCCn1c(-c2ccccc2)nc2c(=O)n(C)c(=O)[nH]c21", "activity, negative = inhibition": "-28.4%"}
{"smiles": "COC(=O)c1ccccc1NC(=O)c1ccc(COc2ccc(C)c(C)c2)o1", "AC50": "2 µM (active)"}
{"smiles": "COC(=O)[C@H](C)[C@@H]1C[C@@]1(C)[C@@H](NC(=O)OCc1ccccc1)c1ccccc1", "AC50": "0.316 µM (active)"}
{"smiles": "COc1ccc2nc(C)cc(SCC(=O)Nc3c(C)cc(C)cc3C)c2c1", "AC50": "2.51 µM (active)"}
{"smiles": "Cc1cccc(NC(=O)CSc2nc(COc3ccccc3)nc3ccccc23)c1C", "AC50": "2 µM (active)"}
{"smiles": "NCCCCC(=O)O", "activity, negative = inhibition": "10.4%"}
{"smiles": "CC(=O)OC[C@@H]1O[C@H](C/C=N\\OC[C@@H](C)[C@H](OCc2ccccc2)C(C)C)C=C[C@@H]1OC(C)=O", "activity, negative = inhibition": "-16.1% [at 11.4 µM]"}
{"smiles": "O=C(NC(Cc1ccccc1)C(=O)O)/C(=C\\c1ccco1)NC(=O)c1ccc(Br)cc1", "note": "(configuration not stated)", "activity, negative = inhibition": "18.4%"}
{"smiles": "COc1ccc(NC(=O)N2CC[C@@]3(CCCN(C(=O)c4cccn4C)C3)C2)cc1", "activity, negative = inhibition": "4.63%"}
{"smiles": "CN(C)CCCN=c1c2ccccc2n(C)c2[nH]c(=O)n(C)c(=O)c12", "activity, negative = inhibition": "31% [at 11.4 µM]"}
{"smiles": "COc1ccc(C(=O)N2CCC3(CCN(C(=O)Nc4cccc(F)c4)CC3)CC2)cc1", "activity, negative = inhibition": "-19.4%"}
{"smiles": "Cc1[nH]nc(N2CCCCCC2)c1[N+](=O)[O-]", "AC50": "6.31 µM (active)"}
{"smiles": "CCOC(=O)n1c(=O)n(Cc2ccccc2Cl)c2ccccc21", "AC50": "0.282 µM (active)"}
{"smiles": "COCCN1CN=C(Nc2nc3ccccc3o2)NC1", "activity, negative = inhibition": "-42.2%"}
{"smiles": "Cc1cc(NCc2ccccn2)ccc1Br", "AC50": "2.82 µM (active)"}
{"smiles": "Oc1cc(O)c2c(c1)O[C@H](c1ccc(O)c(O)c1)[C@@H](O)[C@@H]2c1c(O)cc(O)c2c1O[C@@H](c1ccc(O)c(O)c1)[C@H](O)C2", "activity, negative = inhibition": "-23.6% [at 11.4 µM]"}
{"smiles": "COc1ccc(CCN(C(=O)C(F)(F)F)C(C(=O)NC2CCCC2)c2cccs2)cc1", "note": "(configuration not stated)", "AC50": "2 µM (active)"}
{"smiles": "Cn1cccc1C(=O)C(=O)Nc1cccc(Cl)c1Cl", "AC50": "3.16 µM (active)"}
